Compound activity as filed in PubChem BioAssay.
APOBEC3A inh – APOBEC3A ssDNA deaminase inhibitors, primary screen, selectivity assay for APOBEC3G inhibitor project, biochemical, FAM/TAMRA oligo cleavage fluorescence. hit rate 0.41% among 330,000. inhibition, % at 20 µM. DNA dC->dU-editing enzyme APOBEC-3A (Homo sapiens), P31941. AID 493011, 2011. recombinant A3A, FAM/TAMRA ssDNA deamination fluorescence;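 active means at least 40% inhibition at 20 µM here, with at most 30% in a related deaminase screen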;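 further: plate controls were A3A with DMSO for no effect and wells lacking A3A enzyme for full effect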
PHOSPHO1 inh – PubChem AID 1565. Phosphoethanolamine/phosphocholine phosphatase (Homo sapiens), Q8TCT1. recombinant PHOSPHO1, absorbance phosphatase assay. inhibition, % at 13.3 µM. hit rate 1.1% among 290,000; in the data active means inhibition above about 60%
A3G deaminase – APOBEC3G DNA deaminase inhibitors, primary screen, biochemical, fluorescence, single-stranded DNA substrate, uHTS | DNA dC->dU-editing enzyme APOBEC-3G (Homo sapiens), Q9HC16 | recombinant A3G, ssDNA deamination FAM/TAMRA fluorescence | inhibition, % at 20 µM | hit rate 0.28% among 330,000 | AID 493012, 2011;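 active means inhibition of at least 40% at 20 µM, with no more than 30% in the related APOBEC3A deaminase screen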;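 further: plate controls were DMSO wells with A3G for no effect and wells lacking A3G enzyme for full effect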
MLLE-PAM2 inh – inhibitors of PABP1 MLLE–PAM2 peptide binding, primary screen, biochemical, fluorescence polarization, FITC-PAM2, GST-MLLE; Polyadenylate-binding protein 1 (Homo sapiens), P11940; inhibition, % at 20 µM; hit rate 0.36% among 360,000; AID 588489, 2011; in the data active means inhibition above about 35%, passing the limit was not always enough;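 further: plate controls were DMSO wells with GST-MLLE for no effect and wells lacking GST-MLLE protein for full effect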
PABP polyA inh – PABP poly(A) RNA binding inhibitors, primary screen, biochemical, fluorescence polarization, uHTS; Polyadenylate-binding protein 1 (Homo sapiens), P11940; calls only at 35 µM; hit rate 1% among 290,000; AID 2014, 2009;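 further: calls also rest on retests at 20 µM and on dose response follow-up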
eIF4H FP inh – human eIF4H binding inhibitors, primary screen, translation initiation inhibitor project, biochemical, uHTS, fluorescence polarization. AID 2012, 2009. Eukaryotic translation initiation factor 4H (Homo sapiens), Q15056. inhibition, % at 35 µM. eIF4H fluorescence polarization binding assay. hit rate 0.94% among 290,000;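 further: calls also rest on retests at 20 µM and on dose response follow-up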
The depositor's hits bear a star; i = inactive; ? = inconclusive; / = no result shown; + = active, no number. A selection: hits, their analogues and other compounds. The true share with any hit is near 2.6%. Unless noted, how the calls were made is not given here.

SMILES	APOBEC3A inh	PHOSPHO1 inh	A3G deaminase	MLLE-PAM2 inh	PABP polyA inh	eIF4H FP inh
O=[N+]([O-])c1cc(C2Nc3cccc4cccc(c34)N2)ccc1Cl	1	-7	5	8	i	96
CC(C)c1nc(SCC(=O)c2ccc(F)cc2)c2ccccc2n1	0	-46	0	37*	i	-4
CC(=O)C1=C(O)C(=O)N(c2ccc(F)cc2)C1c1ccc(C)cc1 (stereo unspecified)	-7	8	-8	3	i	5
Cc1ccc(NC(=O)CSc2ccc(-c3cccnc3)nn2)c(C)c1	2	73*	-2	16	i	12
FC(F)Oc1ccc(-c2csc(NNC3=NCCCCC3)n2)cc1	-5	61*	-3	15	i	1
O=C(O)COc1ccccc1C(Nc1cccnc1)c1cc(Cl)c2cccnc2c1O (stereo unspecified)	8	84*	-5	32	i	100
CC(OC(=O)COc1ccccc1)C(=O)NC1CCCC1 (stereo unspecified)	-1	/	10	-2	/	/
Cc1ccc(C(=O)CSc2nc3cc(S(=O)(=O)N4CCOCC4)ccc3o2)cc1	-9	68*	-6	22	i	-11
COc1cccc(-n2sc3c(c2=S)-c2cc(OC)ccc2NC3(C)C)c1	-1	88*	-4	-9	i	-14
NC(=O)C1CCN(C(=O)c2ccccc2SCC(=O)NCC2CCCCC2)CC1	-3	5	-6	3	i	5
Cc1ccc(C(=O)OCC(=O)Nc2sc3c(c2C#N)CCCC3)cc1NC(=O)c1ccco1	-3	64*	-6	-3	i	38
CCCCCCCNC1=CC(=O)CC(c2ccco2)C1 (stereo unspecified)	12	-1	6	-13	+	93*
CN1CCc2cc3c(c4c2[C@H]1[C@H](O)c1ccccc1-4)OCO3	13	-11	16	68*	i	109
Cc1ccc(C)n1-c1sccc1C(=O)O	/	52	/	45*	i	107
CS(=O)(=O)c1ccc(C(=O)Nc2ccc(N3CCOCC3)cc2)c(Cl)c1	-2	51	-5	-7	i	-8
c1ccc(Cc2nnc3sc(-c4ccccn4)nn23)cc1	1	66*	12	32	i	4
O=C(Nc1ccc([N+](=O)[O-])cc1)c1cccc(S(=O)(=O)Nc2cccnc2)c1	6	8	-3	0	i	-15
CN(C[C@H](Cc1ccccc1)N(CCN(CCc1ccccc1)N=O)N=O)N=O	0	39	-6	-9	+	-8
CCC(C(=O)O)N1C(=O)/C(=C/c2cccn2C)SC1=S (stereo unspecified)	/	-13	/	-151	i	?
CCOC(=O)c1ccccc1NC(=O)c1ccc2nccnc2c1	6	13	-1	-16	i	68*
CSc1ccccc1C(=O)N(CC1CCCO1)c1c(N)n(Cc2ccccc2)c(=O)[nH]c1=O (stereo unspecified)	-2	/	-4	10	/	/
O=C(CSC1=NC2(CCCCC2)N=C1c1ccccc1)Nc1ccc2c(c1)OCCO2	-1	-21	0	46*	?	?
CC(C)(C)S(=O)N1Cc2cc(C(=O)NCC(F)(F)F)nc(-c3cccc(-c4cccc(F)c4)c3)c2[C@H]1CCO (stereo partly specified)	/	/	/	-10	/	/
O=C(NN=Cc1c(O)ccc2ccccc12)c1ccc2c(c1)OCO2	-7	/	-20	-11	/	/
CC(CC(=O)N(CCC1=CCCCC1)c1c(N)n(Cc2ccccc2)c(=O)[nH]c1=O)c1ccccc1 (stereo unspecified)	5	/	-13	-7	/	/
O=[N+]([O-])c1ccc(/C=C/C2=NN(c3ccccc3)C(c3ccco3)C2)cc1 (stereo unspecified)	/	1	/	-113	i	23
COc1ccc(CN(C)C(C)C(=O)Nc2ccc(S(=O)(=O)N3CCCCC3)cc2)c(OC)c1 (stereo unspecified)	-2	/	-2	7	/	/
